HSF1 inh: HSF1 inhibitors in luciferase reporter cells, primary screen, cell-based, NIH3T3, luminescence. activity change, negative = inhibition, % at 7.5 µM (by protocol). hit rate 0.77% among 300,000. NIH3T3-HGL HSE-luciferase, MG132-induced, luminescence 8 h; active compounds read low;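 active = more than half of replicate wells show activity change below -50%, luminescence cut by over half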;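 also: luciferase reports HSF-1 transcriptional activity via heat shock element; 0% = median of DMSO wells and -100% = zero luminescence signal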
HSF1 activator: HSF-1 activators, primary screen, NIH3T3-HGL cells, MG132 stress, luminescence, single point; activation, % at 9 µM; NIH3T3-HGL HSF-1 luciferase reporter, 8 h; 100% = twice DMSO control signal; hit rate 1.7% among 300,000;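 active = mean replicate activation of at least 50% with a set share of replicates each reaching 50%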;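 also: 0% = median of the neutral control wells and 100% = twice that signal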
S1P4 antag: S1P4 receptor antagonists, primary screen, cell-based; hit rate 0.26% among 220,000; S1P4-expressing cells, antagonist mode, reporter read-out; inhibition, % at 4.98 µM; Sphingosine 1-phosphate receptor 4 (Homo sapiens), O95977; in the data active = inhibition above about 29%;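 also: 0% = wells stimulated with agonist and 100% = vehicle wells without agonist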
Hsp70 act: Hsp70 transcriptional activators, primary screen, cell-based, HeLa, Hsp70 promoter luciferase, luminescence, 10 µM; HeLa Hsp70 promoter luciferase reporter; scaled: vehicle 0, proteasome-inhibitor control 100%; activation, % at 10 µM; hit rate 0.04% among 200,000; AID 1203, 2008;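 active = activation above the mean across all tested compounds plus 3 SD, cutoff set per campaign, cut at about 5.5% in these data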;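 also: 100% = MG132 at 30 µM as the positive control and 0% = DMSO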
S1P3 antag: S1P3 receptor antagonists, primary screen, cell-based. Sphingosine 1-phosphate receptor 3 (Homo sapiens), Q99500. CHO S1P3 NFAT-BLA reporter, FRET fluorescence, antagonist mode. inhibition, % at 4.98 µM. hit rate 0.27% among 170,000;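 active = inhibition above the plate cutoff, the mean inhibition of test wells on that plate plus 3 SD, cut at about 28% in these data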;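 also: cells challenged with S1P at its EC80 of 0.8 µM; blue over green emission ratio from cleaved BLA substrate after 4 h stimulation; 0% = S1P-stimulated wells and 100% = unstimulated DMSO-only wells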
Target sequence (Q99500 whole entry, looked up): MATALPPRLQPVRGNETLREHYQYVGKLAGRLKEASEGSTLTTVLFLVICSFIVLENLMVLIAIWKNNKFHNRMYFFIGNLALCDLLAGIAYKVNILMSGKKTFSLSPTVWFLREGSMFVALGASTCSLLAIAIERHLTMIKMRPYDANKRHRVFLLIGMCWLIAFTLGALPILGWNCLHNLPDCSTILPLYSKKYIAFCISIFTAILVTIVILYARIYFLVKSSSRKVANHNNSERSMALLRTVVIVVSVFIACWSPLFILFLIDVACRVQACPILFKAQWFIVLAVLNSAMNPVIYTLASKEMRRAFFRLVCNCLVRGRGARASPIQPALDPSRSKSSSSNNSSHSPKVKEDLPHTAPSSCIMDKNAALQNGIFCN
S1P4 ag: S1P4 receptor agonists, primary screen, cell-based | Sphingosine 1-phosphate receptor 4 (Homo sapiens), O95977 | S1P4-expressing cell line, agonist reporter assay | AID 1509, 2009 | hit rate 0.35% among 220,000 | activation, % at 4.98 µM; in the data active = activation above about 11%;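 also: 0% = DMSO vehicle and 100% = reference agonist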
* hit, by the source's call; x = no result given. Hits are enriched below; roughly 2.9% of the tested compounds scored in any of these assays.

SMILES	HSF1 inh	HSF1 activator	S1P4 antag	Hsp70 act	S1P3 antag	S1P4 ag
CSCCC1COC(c2cccs2)=N1 (stereo not given)	14	33	-4	0	5	-1
Cc1cc(C(=O)NCC(=O)Nc2c(C)cccc2C)c(C)o1	-3	4	x	x	x	x
O=C(NCc1ccccc1)c1c(Cl)nc(Cl)c(Cl)c1Cl	35	65*	x	x	x	x
CC(C)C(=O)Nc1cccc(NC(=S)NC(=O)c2ccccc2Cl)c1	1	20	-17	0	x	1
Cc1cc(C)cc(Cn2ncc(Cl)c(Cl)c2=O)c1	88	117*	-2	0	-6	-1
COc1ccc(OC)c(N=C2SCCCN2C(=O)c2ccc(N3C(=O)CCC3=O)cc2)c1	-68*	-76	x	x	x	x
Cc1ccc(Sc2nc(C)c([N+](=O)[O-])c(C)c2C#N)cc1	-1	0	-1	x	0	0
CCn1cc(C(=O)OCC(=O)c2cc(C)n(-c3ccccc3F)c2C)c(=O)c2ccc(C)nc21	-9	-17	-15	0	-8	0
FC(F)(F)c1cccc(NC(=S)NNC(=S)Nc2cccc(C(F)(F)F)c2)c1	-8	10	-11	x	2	1
O=[N+]([O-])c1ccc(/C=C2\CCC(C3=CCCC3)=C2N2CCOCC2)cc1	39	61*	-8	0	-2	-2
S=c1[nH]nc(-c2ccncc2)n1Cc1ccco1	-69*	-76	-9	0	x	-1
CC(=O)c1ccccc1NC(=O)CCCNC(=O)c1ccc(Cl)cc1	7	-8	x	x	x	x
Cc1ccn(CC(=O)N2CCCC(N3CCN(c4ccc(F)cc4)CC3)C2)n1 (stereo not given)	19	67*	x	x	x	x
CCOC(=O)c1c(C)c(C(=O)Nc2ccc3c(c2)OCCO3)c(C)n1CC	-7	5	9	0	25	-3
Cc1ccc(C)c(NC(=O)C2CCN(C(=O)c3cccs3)CC2)c1	-1	11	x	x	x	x
CCCNC(=O)c1cc(Cl)c(NC(=O)C2=CSCCO2)cc1OC	12	26	x	x	x	x
CC(C)CC(=O)Nc1ccc2nn(-c3ccccc3)nc2c1	27	60*	-9	0	13	3
c1ccc(-c2noc(COc3ccc4c(c3)OCO4)n2)cc1	46	55*	-10	0	-23	0
CCC(=O)OCCNc1cc(Sc2nccn2C)c2nonc2c1[N+](=O)[O-]	400	437*	-14	0	5	1
CN(C)c1ccc(C(=O)/C=C/c2ccccc2)cc1	48	74*	-2	0	5	0
CCOc1ccc(NCc2cccn2-c2nnc(N3CCC(C(=O)NCCCN4C(C)CCCC4C)CC3)s2)cc1 (stereo not given)	-7	-9	x	x	x	x
CCN1C(=O)C(CC(=O)Nc2ccc(OC)cc2)N(Cc2ccc3c(c2)OCO3)C1=S (stereo not given)	-78*	-83	-17	0	4	-2
COc1ccccc1NC(=O)CNC(=O)c1ccc(Br)o1	30	50	x	x	x	x
CSc1ccccc1OCc1cc(C(=O)N(C)Cc2ccc3nsnc3c2)no1	20	47	x	x	x	x
O=C(Nc1ccc(-c2nc3ccccc3o2)cc1)c1cccnc1	23	55*	-13	0	x	-1
SMILES	HSF1 inh	HSF1 activator	S1P4 antag	Hsp70 act	S1P3 antag	S1P4 ag
O=C(/C=C/c1ccco1)NC(=S)Nc1nc(-c2ccc(Cl)cc2)cs1	22	63*	-5	0	-16	1
O=C(Cc1cccc2ccccc12)NCC(=O)Nc1ccccc1F	-1	-3	x	x	x	x
CC(=O)c1ccc(OCC(=O)NC2CCS(=O)(=O)C2)cc1 (stereo not given)	-2	-2	-17	0	-17	4
COc1ccc(C/C(O)=C(\C#N)c2nc3ccccc3[nH]2)cc1OC	15	59*	14	0	-12	0
CCCc1nc(Nc2nc3ccccc3o2)nc(C)c1C(=O)OCC	33	64*	-3	0	18	0
CCc1ccc(NC(=O)CSc2ccc(-c3cccnc3)nn2)cc1	-76*	-81	x	x	x	x
Cc1ccc(/C=N/N2CCN(Cc3ccccc3)CC2)o1	-1	4	8	0	x	3
CC(C)OC(=O)c1sc2nc(-c3ccccc3)ccc2c1N	-67*	-71	-8	0	x	2
CCCCc1nnc(NC(=O)C(C)Sc2nc(C)cc(=O)[nH]2)s1 (stereo not given)	29	64*	-13	0	x	0

Bioassay records as filed in PubChem BioAssay.
